From PubChem
The list is not random: actives were taken first. Their share in the collection is about 5.8%.
PINK1 expr mod – PINK1 expression modulation; PINK1 immunofluorescence, high-content cytometry, 24 h; Potency, µM (top dose mostly 76.6 µM), usual class: activators; 410,000 tested, 0.2% active; AID 624263; active = well fitted activation curve with a large enough effect; inconclusive = small, poorly fitted or top-dose-only effect; cell line not stated here; also: nearly all actives have a fitted effect of over 65% in size
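PINK1 protein, normally rapidly degraded, was detected by immunofluorescence after 24 hour compound treatment of a stable cell line. Titration data (5 concentrations) came from laser-scanning cytometry, with CCCP-treated wells as controls.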
KB-3-1 tox – KB-3-1 parental cell cytotoxicity; KB-3-1 viability, CellTiter-Glo ATP luminescence, 72 h; Potency, µM (titrated, usually from 46.1 µM), actives largely listed as cytotoxic; 400,000 tested, 1.4% active; AID 1347075; also: nearly all actives have a fitted effect of over 60% in size
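Luminescent ATP read-out (CellTiter-Glo) measures survival of drug-naive KB-3-1 cells after 72 h compound exposure at 37 °C. Titration series was screened from lowest to highest concentration, with DMSO vehicle plates as background controls.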
12-LOX inh – blocks human arachidonate 12S-lipoxygenase; P18054; purified 12hLO, xylenol orange hydroperoxide absorbance; Potency, µM (titrated, usually from 108 µM), hits mostly inhibitors; 580,000 tested, 1.1% active; AID 1671190
Target sequence (P18054 whole entry, looked up): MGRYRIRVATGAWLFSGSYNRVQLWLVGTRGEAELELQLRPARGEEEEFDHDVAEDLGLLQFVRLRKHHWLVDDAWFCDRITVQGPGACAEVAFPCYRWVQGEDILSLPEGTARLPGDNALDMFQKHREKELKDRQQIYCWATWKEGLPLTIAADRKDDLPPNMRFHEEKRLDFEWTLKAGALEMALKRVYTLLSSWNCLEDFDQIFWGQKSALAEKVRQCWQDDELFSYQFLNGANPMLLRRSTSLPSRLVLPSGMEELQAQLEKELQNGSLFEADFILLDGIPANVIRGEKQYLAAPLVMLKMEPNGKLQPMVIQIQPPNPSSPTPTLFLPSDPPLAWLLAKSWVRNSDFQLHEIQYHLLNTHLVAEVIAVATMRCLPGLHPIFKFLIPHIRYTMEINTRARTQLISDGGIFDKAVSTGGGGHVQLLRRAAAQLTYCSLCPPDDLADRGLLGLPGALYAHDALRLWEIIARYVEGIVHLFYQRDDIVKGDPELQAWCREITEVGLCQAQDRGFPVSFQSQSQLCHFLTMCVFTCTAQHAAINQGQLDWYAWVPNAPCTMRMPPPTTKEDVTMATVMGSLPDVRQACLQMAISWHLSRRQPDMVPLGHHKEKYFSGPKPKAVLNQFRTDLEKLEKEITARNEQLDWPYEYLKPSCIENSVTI
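Hydroperoxide product was detected by ferrous iron/xylenol orange as the 573 to 405 nm absorbance ratio. Arachidonic acid at 40 uM (final) was turned over for 30 min at room temperature by 150 nM human 12hLO, pH 7.0 Hepes buffer, after 15 min compound preincubation.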
KB-V1 MDR tox – kills drug-selected multidrug resistant KB-V1 cells; KB-V1 MDR cells viability, CellTiter-Glo, 72 h; Potency, µM (doses to about 46.1 µM), usual class: cytotoxic; 400,000 tested, 3.4% active; also: nearly all actives have a fitted effect of over 60% in size
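KB-V1 cells (P-gp-expressing MDR subline of KB-3-1) in phenol-red-free DMEM with 10% FBS were exposed to library compounds over a concentration series for 72 h at 37 degrees C. Viability read by CellTiter-Glo luminescence; concentration-effect curves fitted after normalization.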
SW480 rerep – DNA re-replication induction in SW480 cells; SW480 DNA re-replication, Hoechst DNA content imaging, 48 h; Potency, µM (highest dose often 46.1 µM), actives largely listed as activators; 340,000 tested, 1.8% active; AID 624297; also: nearly all actives have a fitted effect of over 55% in size
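First, 250 cells per well were seeded. Next, compound or vehicle (23 nL) was pinned in, plates sat 48 hr at 37 C. Finally Hoechst was added for 40 min before fluorescence scanning.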
MCF10A rereplic – inducers of DNA re-replication in MCF 10A breast cells. MCF 10A DNA re-replication, Hoechst nuclear intensity, 48 h. Potency, µM (top dose mostly 46.1 µM), most hits filed as activators. 350,000 tested, 2.9% active. AID 624296; also: nearly all actives have a fitted effect of over 50% in size
A number is an active result; i = inactive; ? = inconclusive; nt = not tested or not shown; [ ] = another dose, or the depositor's remark. Unless noted, calls follow the shape of the dose curve; as a rule, active = well fitted curve in the direction sought with a large enough effect; inconclusive = small, poorly fitted or top-dose-only effect, or another doubt; inactive = no such curve, though single readings can be large; an effect the other way counts as inactive or inconclusive.

SMILES | PINK1 expr mod | KB-3-1 tox | 12-LOX inh | KB-V1 MDR tox | SW480 rerep | MCF10A rereplic
COCCn1c(C)cnc1CC1CCN(S(=O)(=O)c2cccc(OC)c2)C1 (stereo unspecified) | nt | nt | i | nt | nt | nt
O=C(NC(NNc1ccc([N+](=O)[O-])cc1)(C(F)(F)F)C(F)(F)F)c1ccc(Cl)cc1 | ? | i | 35µM | i | i | 15µM
O=C(CC12CC3CC(CC(C3)C1)C2)Nc1ccc(-c2nc3ccccc3o2)cc1 | nt | nt | i | nt | nt | nt
O=C(Nc1ccc2c(c1)nc1n2CCN(Cc2ccccc2)C1)NC1CCCCC1 | 10µM | i | i | i | i | i
CCCCCCCCCCCCCCCCCCOC[C@H](COP(=O)([O-])OCC[N+](C)(C)C)OC | nt | nt | i[12.5 µM] | nt | 21.1µM | ?
O=C(Nc1ccccc1)c1cnc2n1CCN(Cc1ccc3c(c1)CCO3)CC2 | nt | nt | i | nt | nt | nt
CCOC(=O)C1=C(N)c2ccccc2CC1C1CCCC1 (stereo unspecified) | i | i | i | i | i | ?
O=C(Nc1cccc(OCC2CCCO2)c1)C1CCN(C(=O)Nc2ccccc2)CC1 (stereo unspecified) | nt | nt | i | nt | nt | nt
N#C/C(=C\c1c(Oc2ccc(Cl)cc2)nc2ccccn2c1=O)C(=O)NC1CCS(=O)(=O)C1 (stereo unspecified) | i | ? | i | i | ? | 5.17µM
O=C(Nc1ccccc1O)c1cc(S(=O)(=O)N2CCOCC2)c(Cl)cc1Cl | i | i | i | 2.9µM | ? | ?
CC(Sc1nc2nc[nH]c2c(=O)[nH]1)C(=O)Nc1ccc(F)cc1 (stereo unspecified) | nt | nt | i | nt | nt | nt
COc1nc(N2CCCCCC2)nc(N2CCCCCC2)n1 | ? | ? | i | 14.6µM | i | 18.4µM
O=[N+]([O-])c1ccc(S(=O)(=O)NN=Cc2ccc(Cl)c(Cl)c2)cc1 | i | i | 17.8µM | ? | i | i
CN(Cc1ccccc1N1CCCC1)C(=O)c1cc2cc(Cl)ccc2o1 | i | ? | i | ? | i | 15µM
Cn1c(=O)c2nc(SCc3cccc(F)c3)n(C)c2n(C)c1=O | nt | nt | i | nt | nt | nt
COCc1nn2c(=O)c(NC(=O)c3ccc(Cl)cc3)cnc2s1 | nt | nt | i | nt | nt | nt
Cc1nc(C)c(-c2csc(Nc3ccc(C(=O)O)c(O)c3)n2)s1 | i | i | i | i | i | i
COc1ccc(N(Cc2cc(=O)[nH]c3ccccc23)C(=O)CCl)cc1 | i | ? | ? | ? | 3.3µM | ?
COc1cccc(-n2nnnc2SCC(=O)NCCc2ccccc2)c1 | i | i | i | i | i | i
Cc1cc(C)cc(C(=O)N2CC(=O)Nc3ccc(Br)cc3C2c2ccccc2)c1 (stereo unspecified) | i | ? | i | 15µM | nt | nt
O=S(Cc1ccccc1)Cc1ccc(Cl)cc1Cl (stereo unspecified) | nt | nt | i | nt | nt | nt
CCC(C)NC(=O)COC(=O)c1cc(C)cc(C)c1 (stereo unspecified) | nt | nt | i | nt | nt | nt
COc1ccc(C)cc1NC(=O)CSc1nnc(COc2ccc(C)cc2)n1Cc1ccco1 | i | i | i | 9.2µM | ? | i
Fc1ccc(F)c(C2=NNC(=Nc3ccccc3F)SC2)c1 | 35.5µM | ? | i | ? | ? | 20.6µM
N=c1ccn(Cc2ccccc2Cl)cc1 | i | ? | i | ? | i | i
SMILES | PINK1 expr mod | KB-3-1 tox | 12-LOX inh | KB-V1 MDR tox | SW480 rerep | MCF10A rereplic
CC(C)CNC(=O)c1cccc(NC(=O)CCc2ccccc2)c1 | i | i | i | i | i | i
COc1cccc(Nc2nc(-c3ccc(CNC(C)=O)s3)cs2)c1 | nt | nt | 15.8µM | nt | nt | nt
COc1ccc(NC(=O)c2cc(Br)c(Br)s2)cn1 | i | i | 12.6µM | ? | i | i
CC(C)c1c(C#N)c(N)nc(SCC(=O)c2cc3ccccc3oc2=O)c1C#N | ? | ? | i | ? | ? | 15µM
CC(NS(C)(=O)=O)C(=O)O (stereo unspecified) | nt | nt | i | nt | nt | nt
CCCC(=O)Nc1ccc(CNCc2c(C)cc(C)cc2C)cc1 | nt | nt | i | nt | nt | nt
O=C(NC(=S)N(Cc1ccccc1)Cc1ccccc1)c1ccccc1F | i | i | i | i | 1.64µM | i
CCN1C(=O)c2ccccc2S(=O)c2ccc(C(=O)N3CCN(c4cccc(C)c4)C(C)C3)cc21 (stereo unspecified) | i | 18µM | ? | i | nt | nt
CCCn1c(NC(=O)c2ccccc2Br)nc2ccccc21 | i | ? | i | 9.2µM | i | ?
O=C(NCC(=O)N(Cc1ccco1)C1(C(=O)NC2CCCCC2)CCCCC1)c1ccccc1 | nt | nt | i | nt | nt | nt
COc1ccc(-c2nnc3n2CCN(C(=O)NC2CCCC2)C3)cc1 | nt | nt | i | nt | nt | nt
CCOC(=O)c1sc2nc3c(cc2c1N)COC(C)(C)C3 | i | ? | i | i | i[9.22 µM] | ?
O=C(CSc1ccc(-c2cccs2)nn1)Nc1ccccc1 | i | i | i | 12µM | i | i
O=C1NC(c2ccc(Br)cc2)Nc2ccccc21 (stereo unspecified) | i | ? | ? | 6.5µM | ? | 18µM
CN(C)S(=O)(=O)c1cccc(NC(=O)CSc2nncn2-c2ccccc2)c1 | i | ? | i | i | i | 0.65µM
COc1cccc(-c2cc(C3CCN(S(=O)(=O)c4ccc(C#N)cc4)CC3)[nH]n2)c1 | nt | nt | i | nt | nt | nt
Cc1nc2ccccc2n1CC(O)COc1ccc(C(=O)O)cc1 (stereo unspecified) | i | i | i | i | nt | nt
CN(C)CCNC1CCN(C)CC1 | nt | nt | i | nt | nt | nt
CCOc1ccccc1NC(=O)CSc1nnc2c(CC)c(C)nc(N)n12 | i | i | i | 15µM | i | i
O=C(CSc1nnc(-c2ccncc2)n1-c1ccccc1)N1CCN(c2ccc(Cl)cc2)CC1 | i | i | ? | 16.4µM | i | ?
CN(C)c1ccc(C(C(=O)NCC2CCCO2)N(C(=O)c2snc(C(N)=O)c2N)c2ccccc2)cc1 (stereo unspecified) | i | i | i | i | i | ?
COC(=O)C(C)SC1=N/C(=C/c2ccc(-n3cncn3)cc2)C(=O)N1 (stereo unspecified) | i | i | i | i | ? | 16µM
N#CC1=C(N)Oc2cc(N)ccc2C1c1cccc(Br)c1 (stereo unspecified) | i | 8.2µM | ? | ? | ? | 1.6µM
N#CC1(NC(=O)Cn2ncc(Cl)c(Cl)c2=O)CCCCC1 | i | ? | i | i | i | 4.5µM
Cc1cc(NC(=O)CSc2nc3c(C)ccc(C)c3cc2C#N)no1 | i | i | i | i | i | i
O=C(COC(=O)/C(=C/c1cccs1)c1cccs1)NC(c1ccccc1)c1ccccc1 | i | i | i | 8.2µM | i | i
COc1cc(/C=C/C(=O)c2ccc(Br)cc2)cc(OC)c1 | nt | nt | i | nt | nt | nt
O=c1c2cc(Cl)ccc2ncn1CC(O)COc1ccc(Br)cc1 (stereo unspecified) | nt | nt | i | nt | nt | nt
CCn1c(=O)[nH]c(=O)c2c(N)c(C(=O)c3ccccc3OC)sc21 | i | i | i | 23.1µM | i | i
